High-throughput results from PubChem BioAssay.
MPTP inh = mitochondrial permeability transition pore inhibitors, primary screen, biochemical, isolated mouse mitochondria, absorbance; AID 602449, 2012; hit rate 1.4% among 360,000; inhibition, % at 10 µM; Ca2+ swelling absorbance, 30 min;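 active = inhibition of 50% or more, scaled per plate between neutral and stimulator controls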
Mdm2-MdmX inh = inhibitors of human Mdm2-MdmX association, primary screen, cell-based, luminescence, split luciferase, SaOS-2, uHTS; Protein Mdm4 (Homo sapiens) + E3 ubiquitin-protein ligase Mdm2 (Homo sapiens), …; SaOS-2 split-luciferase Mdm2/MdmX complementation; inhibition, % at 8 µM; hit rate 3% among 330,000; AID 485346, 2010;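 active = inhibition of at least 50% at 8 µM in the primary screen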
Beta cell apopt = inhibitors of cytokine-induced beta cell apoptosis, primary screen, luminescence; INS-1E cytokine-induced death, ATP luminescence, 48 h; percent of positive-control rescue, neutral wells zero; hit rate 0.8% among 300,000; protection from apoptosis, % (no concentration beside the values);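 active = Every replicate reaches about 75%, or at least half do and their mean reaches it too, limit read from the data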;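 note: higher means more ATP so stronger rescue from cytokine killing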
Gli-Sufu antag = Gli-Sufu pathway antagonists, primary screen, luciferase luminescence, Sufu-KO-LIGHT cells, uHTS; inhibition, % at 5 µM; AID 588413, 2011; Sufu-KO-LIGHT fibroblasts, Gli luciferase reporter luminescence; hit rate 0.74% among 340,000;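 active = inhibition above about 55%, limit read from the data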
CSC inhib = cancer stem cell viability inhibitors, primary screen, luminescence; hit rate 1.1% among 300,000; inhibition, % at 7.5 µM; cancer stem cell-like cells viability; AID 2717, 2010; in the data active = inhibition above about 75%; tested in HMLE shEcad cells
GRIN3A LBD mod = binders of NR3A ligand-binding domain, primary screen, biophysical, differential scanning fluorimetry, uHTS. AID 1259313, 2017. Tm shift relative to glycine control, % at 25 µM. hit rate 2.5% among 340,000. NR3A LBD differential scanning fluorimetry, Tm shift; 0% = protein alone, 100% = glycine-bound protein;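 active = melting temperature shift of at least 10% of the positive control shift, at one fixed dose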
Mdm2 MdmX conf = Mdm2-MdmX complex disruptors, retested hits, confirmation, luminescence, single concentration; shares compounds with Mdm2-MdmX inh; AID 489028, 2010; hit rate 55% among 10,000; inhibition, % at 8 µM; Mdm2-MdmX binding, luminescent assay; in the data active = inhibition above about 40%
FLuc counter = full-length luciferase signal inhibition, confirmation, counter-screen for Mdm2/MdmX interaction inhibitor project, cell-based, single concentration, SaOS-2 | hit rate 77% among 6,200 | AID 504607, 2011 | SaOS-2 full-length luciferase counterscreen, luminescence | inhibition, % at 8 µM | shares compounds with Mdm2-MdmX inh;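 active = mean inhibition at 8 µM reaching about 37%, which flags the compound as non-specific, limit read from the data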;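 note: p53-null SaOS-2 cells with luciferase driven by a doxycycline-inducible promoter; compound on cells about two nights before reading with doxycycline added after day one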
Numbers stand for hits; . = inactive; / = no result shown. This is a sample that favours compounds with a hit; in the whole collection about 6.6% have one here.

SMILES	MPTP inh	Mdm2-MdmX inh	Beta cell apopt	Gli-Sufu antag	CSC inhib	GRIN3A LBD mod	Mdm2 MdmX conf	others
CCOc1ccc(S(=O)(=O)N2CCCCC2)cc1NC(=O)CN1C(=O)NC(CC)(c2ccccc2)C1=O (stereo not given)	.	.	/	.	.	.	/
COC(=O)C1=C(C(=O)OC)[C@@H]2Nc3ccccc3[C@@]23C[C@@H](C(=O)OC)N(C(=O)C2CCC2)C3=N1	.	.	.	.	.	.	/
COc1ccc(-n2nnnc2SCC(=O)c2cccc(OC)c2)cc1	.	.	.	.	.	.	/
CCc1cc2c(C)ccc(C)c2nc1SCC(=O)Nc1c[nH]c(=O)[nH]c1=O	.	56.1	.	.	.	.	.
CCOC(=O)c1ccc(Nc2nc(=O)c3cccnc3s2)cc1	.	71	.	.	.	.	41	FLuc counter=73
CC(=O)Nc1ccc(C(=O)Nc2nc(-c3ccccn3)cs2)cc1	.	.	.	.	.	.	/
COc1ccc(-n2c(=S)[nH]c3cc(C(=O)Nc4ccccc4OC)ccc3c2=O)c(OC)c1	.	.	/	.	.	.	/
O=C(CCl)N(Cc1ccccc1)c1ccccc1	.	96	.	.	.	.	96	FLuc counter=55
Nc1nc(-c2ccccc2)cn1/N=C/c1ccccc1	.	.	.	.	.	.	/
COc1ccc(Nc2oc(COc3cccc(C)c3)nc2C#N)cc1	.	63	.	.	.	.	48	FLuc counter=90
CN(C)S(=O)(=O)c1ccc(N2CCCC2)c(C(=O)Nc2nc(-c3ccc(F)cc3)cs2)c1	.	.	.	.	.	.	/
COc1ccc(C2c3c(ncn(CCCO)c3=N)Oc3ccc4ccccc4c32)cc1 (stereo not given)	.	80.7	.	.	.	.	70.0	FLuc counter=56.5
CC(=O)Nc1ccc(C(=O)CCl)cc1	.	67	.	.	.	.	.
Cc1ccc(-c2cc(C(=O)O)n(-c3ccc(S(N)(=O)=O)cc3)n2)cc1	.	.	.	.	.	.	/
COC(=O)c1c(NC(=O)COC(=O)c2ccc(Cl)nc2)sc(C)c1C	.	.	.	.	.	.	/
O=C1Nc2cccnc2N(C(=O)CCl)c2ccccc21	.	68	.	.	.	.	50	FLuc counter=.
O=C(/C=C/[C@H]1O[C@@H](n2ccc(=O)[nH]c2=O)[C@H](O)[C@@H]1O)NC(c1ccccc1)c1ccccc1	.	/	/	/	/	/	/
CC(=O)c1c(C)[nH]c(C(=O)Nc2cc(S(=O)(=O)N3CCCCC3)ccc2C)c1C	.	.	.	/	/	.	/
CN(C)c1ccc(Sc2nnc(NC(=O)Nc3ccc(Cl)cc3Cl)s2)cc1	.	79	.	.	.	.	.
Cc1ccc(NC(=O)CC2S/C(=N/N=C/C=C/c3ccccc3)NC2=O)cc1Cl (stereo not given)	.	54.0	.	.	.	15.2	.
